Sfp inh = qHTS Assay for Inhibitors of Bacillus subtilis Sfp phosphopantetheinyl transferase (PPTase). AID 1490, 2009. Potency, µM, for the others: largest response in the series, negative = inhibition, most hits filed as inhibitors. 4'-phosphopantetheinyl transferase ffp (Bacillus subtilis), Q9F4F7. hit rate 3.5% among 310,000. Biochemical Sfp PPTase activity, qHTS;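 also: the enzyme is Sfp with the accession as filed and its product quenches rhodamine fluorescence; potency is read from the fitted curve at half-maximal effect; 0% = enzyme reaction without inhibitor and -100% = no enzyme wells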
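Fluorescence-quenching assay with 15 nM Sfp, 5 uM rhodamine-CoA and 12.5 uM BHQ-2-labelled ybbR peptide in pH 7.6 Hepes/MgCl2 buffer. Enzyme was pre-incubated with compound for 15 min at room temperature. Rate was taken from the 30-min fluorescence change (525/598 nm).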
PLK1 PBD block = qHTS for Inhibitors of PLK1-PDB (polo-like kinase 1 - polo-box domain): Primary Screen. Serine/threonine-protein kinase PLK1 (Homo sapiens), P53350. Plk1 PBD binding of FITC phosphopeptide, fluorescence polarization. Potency, µM, for inactives: max response, negative = inhibition, hits mostly inhibitors. hit rate 2.8% among 360,000. AID 720504, 2013; also: potency is read from the fitted curve at half-maximal effect; series mostly up to about 57 µM; nearly all actives have a fitted effect of over 65% in size
Target sequence (P53350 whole entry, looked up, the tested form may be a part): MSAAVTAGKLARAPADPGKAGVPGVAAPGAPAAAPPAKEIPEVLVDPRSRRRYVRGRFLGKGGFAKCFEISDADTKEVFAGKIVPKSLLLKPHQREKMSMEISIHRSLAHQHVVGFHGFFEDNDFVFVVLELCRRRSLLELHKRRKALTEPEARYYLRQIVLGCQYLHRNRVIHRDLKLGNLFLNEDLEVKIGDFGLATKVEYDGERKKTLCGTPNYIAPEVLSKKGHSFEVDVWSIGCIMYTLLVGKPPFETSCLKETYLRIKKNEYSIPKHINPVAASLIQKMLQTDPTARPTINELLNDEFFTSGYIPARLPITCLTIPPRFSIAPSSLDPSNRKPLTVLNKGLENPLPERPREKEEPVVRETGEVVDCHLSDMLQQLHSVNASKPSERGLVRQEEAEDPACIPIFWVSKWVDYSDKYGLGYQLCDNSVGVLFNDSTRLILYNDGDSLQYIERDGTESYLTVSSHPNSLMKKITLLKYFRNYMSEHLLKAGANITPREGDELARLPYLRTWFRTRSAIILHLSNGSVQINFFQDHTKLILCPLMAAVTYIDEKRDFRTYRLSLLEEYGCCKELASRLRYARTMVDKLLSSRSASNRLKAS
CCT chaperon mod = High-Throughput Screening for Modulators of Cytosolic Chaperonin Activity | purified chaperonin ATPase assay, HTRF ADP detection, 30 min | activity change, % (concentration not given with the values), hits read low | hit rate 0.3% among 360,000 | AID 651819, 2012; in the data active = activity change below about -30%
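Nucleotide hydrolysis assay: TRiC at 20–40 nM final (set by batch activity) with 10 uM ATP, 30 min at 37 °C, in presence of 76 uM compound. Detection by competitive ADP HTRF, 30 min ambient.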
MmCpn inh = Inhibitors of TCP-1 ring complex (TRiC) of Methanococcus maripaludis (MmCpn): qHTS. Chaperonin Mm-Cpn (Methanococcus maripaludis). purified Mm-Cpn ATPase, ADP Transcreener TR-FRET. Potency, µM (series often up to 76.9 µM), without a hit: at the highest dose activity, negative = inhibition, most hits filed as inhibitors. hit rate 0.031% among 330,000; also: potency is read from the fitted curve at half-maximal effect; nearly all actives have a fitted effect of over 80% in size
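Purified archaeal Mm-CPN (25nM final) preincubated 10 min at 37degC with compound, then 10uM ATP for 30 min at 37degC; ADP measured by HTRF Transcreener TR-FRET; buffer 30 mM TRIS pH 7.4, 100mM KCl, 5mM MgCl2, 1mM DTT.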
VDR inh = Inhibitors of the vitamin D receptor (VDR): qHTS; Vitamin D3 receptor (Homo sapiens), P11473; VDR-SRC2-3 peptide fluorescence polarization, 2 h; Potency, µM, without a hit: max response, negative = inhibition, actives largely listed as inhibitors; hit rate 0.93% among 400,000; AID 504847, 2011; also: potency is read from the fitted curve at half-maximal effect
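Compounds are added to VDR with labelled SRC2-3 coactivator peptide and held 2 h at room temperature. Inhibition of the VDR–peptide interaction is then read as a change in fluorescence polarization.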
G9a inh = qHTS Assay for Inhibitors of Histone Lysine Methyltransferase G9a | G9a H3K9 monomethylation, AlphaScreen, 2 h | AID 504332, 2011 | Potency, µM (highest dose often 102 µM), for the others: at the top dose activity, negative = inhibition, most hits filed as inhibitors | Histone-lysine N-methyltransferase EHMT2 (Homo sapiens), Q96KQ7 | hit rate 8.8% among 350,000; also: potency is read from the fitted curve at half-maximal effect; nearly all actives have a fitted effect of over 75% in size
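Compounds were preincubated with 20 nM G9a for 15 min, after which biotinylated H3K9 peptide (500 nM) and SAM (20 uM) started a 2 h room-temperature reaction. Monomethylated product was quantified by antibody-based AlphaScreen chemiluminescence.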
Numbers without * were called inactive; u = inconclusive; x = not tested or not shown; ! = not confirmed by another sample; [ ] = dose if it differs, or a comment. Compounds with a hit are over-represented: about 10% of the library has one in this group of screens. Unless noted, calls follow the shape of the dose curve; as a rule, active = well fitted curve in the direction sought with a large enough effect; inconclusive = small, poorly fitted or top-dose-only effect, or another doubt; inactive = no such curve, though single readings can be large; an effect the other way counts as inactive or inconclusive. Unless noted, % is scaled to controls: 0 for no effect and ±100 for the full control effect.

SMILES	Sfp inh	PLK1 PBD block	CCT chaperon mod	MmCpn inh	VDR inh	G9a inh
COc1ccc(/C=C(/C(=O)c2cccs2)N2C=CC=CC2=C(C#N)C#N)cc1	3.55µM*	5.97µM*	-0.3	-4.6%	u	8.91µM*
CC(C)c1ccccc1NC(=O)CN(c1ccccc1)S(=O)(=O)N(C)C	x	x	x	x	8.6%	-0.9%[59 µM]
COc1ccc(C)cc1-n1cnc2cc(C(=O)NC3CCCCCC3)ccc21	x	x	x	x	8.0%	-38.4%[59 µM]
COc1ccc(NC(=O)Cn2c(=O)cc(C)c3c(C)nn(C)c32)cc1	x	x	x	x	2.9%	6.2%[59 µM]
Cc1ccc(C)c(C2=NNC(=NCc3ccccc3)SC2)c1	-108.0%	-24.1%	3.6	-0.8%	-24.7%	35.5µM*
CC(C)=NNc1nc(-c2ccccc2)c(C)s1	56.2µM*	21.2µM*	-1.6	-2.7%	-16.3%	31.6µM*
O=C(COC(=O)c1ccccn1)Nc1cccnc1Cl	x	-4.8%	-2.0	-0.8%	-17.0%	28.2µM*
CS(=O)(=O)N1CCN(c2ccc(NC(=O)C(c3ccccc3)c3ccccc3)cc2)CC1	15.2%	-1.9%	-0.6	0.1%	-3.7%	8.91µM*
CC1CCCC(NC(=O)CCS(=O)(=O)c2cc3c(cc2Cl)NC(=O)CO3)C1C (stereo unspecified)	28.6%	26.7µM*	-1.4	0.2%	-12.8%	-6.2%
OCCNCC(O)CN1c2ccccc2Sc2ccccc21 (stereo unspecified)	8.0%	-10.4%	-1.8	-1.4%	-11.1%	12.6%[59 µM]
O=C(O)c1ccc(/C=N/n2cc(-c3ccccc3)[nH]c2=S)cc1	17.8µM*	0.8%	0.7	0.2%	-20.3%	x
Cc1ncc(C[n+]2csc(CCOC(=O)CC3C4CC5CC(C4)CC3C5)c2C)c(N)n1 (stereo unspecified)	3.9%	-19.3%	-1.4	-9.2%	-13.1%	50.1µM*
CN(C)c1ccc(NC(=O)COC(=O)Cn2nnc3ccccc32)cc1	6.1%	1.0%	2.1	-3.0%	u	39.8µM*
O=C(O)c1cc(-c2ccccc2)nn1CC1CC(c2cccnc2)=NO1 (stereo unspecified)	x	-1.4%	-1.3	x	-14.4%	x
O=C(C1CCC(CNS(=O)(=O)c2cccc3nsnc23)CC1)N1CC=C(c2ccccc2)CC1 (stereo unspecified)	-3.8%	7.2%	-0.8	-4.2%	4.7%	89.1µM*
COc1ccc(OC)c(NC(=O)Cn2cc(C(=O)c3cccs3)c3ccccc32)c1	x	x	x	x	11.6%	-3.0%[59 µM]
O=C(CSc1nc2ccccc2s1)NCc1cc([N+](=O)[O-])ccc1O	x	18.9µM*	-0.2	-1.5%	u	-0.7%[2.33 µM]
O=[N+]([O-])c1ccc(Nc2nc(N3CCOCC3)nc(N3CCOCC3)n2)cc1	x	2.7%	-7.8	x	-6.5%	x
CC(C)(C)NC(=O)NC(=O)CSc1nnc(COc2ccccc2Cl)o1	12.4%	-13.1%	-1.2	0.2%	4.4%	u
CC1(C)CC(=O)C(CS(=O)(=O)c2ccccc2)=C(O)C1	50.1µM*	u	-2.1	0.5%	u	u
CCOc1ccc(NC(=O)CSc2nccn2-c2cccc(C)c2C)cc1	x	x	x	x	4.7%	-47.4%[59 µM]
CCCC(=O)Nc1cc(OC)c(OC)cc1C(=O)O	-1.1%	1.1%	0.1	x	-2.2%	4.5%[59 µM]
NS(=O)(=O)c1cccc2c1c([N+](=O)[O-])cc1nc(O)c(O)nc12	-16.4%	-10.0%	0.4	1.4%	39.8µM*!	10.6%[12.7 µM]
COc1ccc(CCNCc2ccc3c(c2)n(C)c(=O)n3C)cc1OC	x	x	x	x	16.8%	-16.2%[59 µM]
CCOc1cc(CNC(=O)CSc2n[nH]c(-c3ccccc3)n2)cc(OCC)c1OCC	x	x	x	x	9.2%	-9.5%[59 µM]
SMILES	Sfp inh	PLK1 PBD block	CCT chaperon mod	MmCpn inh	VDR inh	G9a inh
COc1ccc(-c2noc(CC(=O)Nc3ccc(F)cc3F)n2)cc1	x	x	x	x	12.3%	7.8%[59 µM]
O=c1nc2s/c(=C\c3ccc(-c4ccccc4[N+](=O)[O-])o3)c(=O)n2nc1-c1ccccc1	u	u	0.7	-5.3%	-17.0%	u
CCCCCCCNS(=O)(=O)c1cccc2c(Cl)cccc12	-2.4%	x	x	x	-4.2%	x
CCOC(=O)/C=C(\C)Sc1cc(=O)oc2ccccc12	0.1%	-26.1%	-0.6	-0.3%	8.6%	13.8%[59 µM]
CCOC(=O)C(CC)Sc1c(CC)cnc2c1c(=O)n(C)c(=O)n2C (stereo unspecified)	x	x	x	x	6.1%	0.5%[59 µM]
COc1ccccc1C(=O)C1Nc2ccccc2-c2nnc(SC)nc2O1 (stereo unspecified)	-0.8%	-24.6%	-1.1	-1.7%	-13.1%	7.08µM*
S=c1[nH]nc(-c2ccc(Cl)cc2Cl)n1-c1ccc(Cl)cc1	-0.8%	u	-2.1	3.1%	8.7%	x
Cc1ccc(C2=Nc3ccccc3N=C(c3ccc(F)cc3)C2)c(O)c1	x	x	x	x	3.5%	0.0%[59 µM]
COCC(=O)Nc1c(C(=O)Nc2ccc3c(c2)OCO3)oc2ccccc12	-23.2%	29.9µM*	-1.5	-1.7%	-19.7%	45.9%
O=C(NC(=S)Nc1ccccc1N1CCCCC1)c1ccccc1	23.1%	-14.8%	-2.4	-1.2%	-3.1%	31.6µM*
O=C(Nc1nnc(-c2ccncc2)s1)C1CCCO1 (stereo unspecified)	-58.0%	21.2µM*	0.1	0.3%	-1.2%	u
CCCN(C(=O)Cn1ncc2c([nH]c3ccccc32)c1=O)c1ccc(F)cc1	x	x	x	x	-0.7%	-30.5%[59 µM]
C=CCN1CCN(Cc2cnc(Cl)s2)CC1	8.3%	-7.0%	-1.5	-2.6%	2.8%	7.4%[12.7 µM]
CN(C)c1ccc(N2C(=O)CC(c3ccccc3)CC2=O)cc1	16.2%	4.6%	-0.1	-2.4%	-15.3%	-2.5%
CN(C)c1ccc(N2C(=NC(=O)COc3ccccc3)SC3CS(=O)(=O)CC32)cc1 (stereo unspecified)	2.5%	-6.3%	2.4	-0.7%	19.5%	50.1µM*
O=C(Nc1cccc(Cl)c1Cl)c1cc2nc(-c3ccc4c(c3)OCO4)cc(C(F)(F)F)n2n1	x	x	x	x	4.5%	1.3%[59 µM]
CCCCNC(=S)Nc1ccccc1F	12.3%	-4.9%	-2.4	2.4%	15.3%	20.2%
CCOC(=O)CSc1nc2c(c(=O)[nH]c(=O)n2C)n1C/C=C(/C)Cl	50.1µM*	u	-1.3	2.0%	u	14.1µM*
O=C(O)c1cnc(-c2ccccc2)nc1-c1ccccc1	29.1%	-6.4%	0.5	-8.0%	0.7%	-0.2%
CCO/C=C1\C(=O)N(c2ccccc2)C(=O)c2ccccc21	-9.7%	-18.9%	-2.9	-0.2%	-15.3%	25.1µM*

Compound activity as filed in PubChem BioAssay.
